Test systems include SR leukemia; RPMI-8226 leukemia; OVCAR-8 ovarian; OVCAR-5 ovarian; OVCAR-4 ovarian; SK-OV-3 ovarian; IGROV1 ovarian; HS 578T breast; NCI/ADR-RES ovarian; T-47D breast; BT-549 breast; MDA-MB-435 melanoma; SW-620 colon; MCF7 breast; HCT-116 colon; KM12 colon; HCC-2998 colon.
What all share (test): NCI-60 one-dose screen, 48 h (100 = growth as untreated, 0 = no growth, -100 = all killed)
What all share (settings): 10 µM unless noted

Structures are written as SMILES. This is part of a sample that, as a whole, favours compounds with a hit. Of some 83,000 tested, about 20% had one in any assay.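 Growth was measured after 48 h exposure to one concentration of compound in 96-well plates. Values under 10 count as active.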 Values without a mark were called inactive. Calls of active or inactive are those of the source.

On to `COc1ccc(NC(=O)[C@H](C)N)cc1C(=O)Nc1cccc(-c2cc(=O)c3c(OC)c(OC)c(OC)cc3o2)c1`, for which the growth is 36.5% in the experiment on SR leukemia; 44.1% with RPMI-8226 leukemia; 50.1% in the experiment on OVCAR-8 ovarian; 102% in the experiment on OVCAR-5 ovarian; 62.4% in the experiment with OVCAR-4 ovarian; 115% in the experiment with SK-OV-3 ovarian. Besides, the growth was 56.7% in the experiment on IGROV1 ovarian; 27.8% in the experiment on HS 578T breast; 63.8% with NCI/ADR-RES ovarian; 41% with T-47D breast; 78.4% with BT-549 breast; 82.1% with MDA-MB-435 melanoma. For the same molecule, the growth is 94% in the experiment on SW-620 colon, 57.8% with MCF7 breast, 75% in the experiment with HCT-116 colon and 68.1% in the experiment with KM12 colon.
Turning to `CCc1ccc(NC(=O)N[C@@H](Cc2cccc(F)c2)C(=O)N[C@@H]2C(=O)N3CCC[C@H]3C(=O)N3CCCC[C@H]3C(=O)N[C@@H](CO)C(=O)N3C[C@H](C)C[C@H]3C(=O)O[C@H]2C)c(F)c1`, the growth was 31.4% with SR leukemia; 20.3% in the experiment on RPMI-8226 leukemia; 20.9% in the experiment on OVCAR-8 ovarian; 36.4% in the experiment with OVCAR-5 ovarian; 24.6% in the experiment with OVCAR-4 ovarian; 21.8% in the experiment with SK-OV-3 ovarian. Besides, the growth in the experiment on IGROV1 ovarian is 39.5%; with HS 578T breast, 35.5%; with NCI/ADR-RES ovarian, 60.6%; in the experiment with T-47D breast it was 23.1%; in the experiment with BT-549 breast, 28.5%; with SW-620 colon it was 34.6%. The growth was 14.9% in the experiment with MCF7 breast, 10.8% in the experiment on HCT-116 colon, 24.1% in the experiment with HCC-2998 colon and 37.8% in the experiment with KM12 colon.
As for `NS(=O)(=O)Oc1ccc2nc(Nc3ccc(F)c(F)c3)ccc2c1`, the growth was 60.5% with SR leukemia; 86.7% in the experiment on RPMI-8226 leukemia; 96.1% in the experiment on OVCAR-8 ovarian; 91.6% in the experiment with OVCAR-5 ovarian; 88.9% in the experiment with OVCAR-4 ovarian; 111% in the experiment on SK-OV-3 ovarian. Moreover, the growth in the experiment on IGROV1 ovarian is 94.4%; with HS 578T breast it was 104%; in the experiment on NCI/ADR-RES ovarian it was 94.6%; with T-47D breast, 90%; in the experiment with MDA-MB-435 melanoma it was 89%; in the experiment on SW-620 colon, 105%. Moreover, the growth in the experiment on MCF7 breast is 93.2%; in the experiment with HCT-116 colon, 92.2%; in the experiment with HCC-2998 colon it was 90.3%; in the experiment with KM12 colon, 58.9%.
As for `CS(=O)(=O)c1ccc2c(c1)c1c(n2S(=O)(=O)c2ccc(Cl)cc2)CCCC1`, the growth is 12.3% with SR leukemia; 19.1% in the experiment on RPMI-8226 leukemia; 31.9% in the experiment on OVCAR-8 ovarian; 40.2% in the experiment with OVCAR-5 ovarian; 64.7% with OVCAR-4 ovarian; 29.7% in the experiment with SK-OV-3 ovarian. In addition, the growth in the experiment with IGROV1 ovarian is 48%; in the experiment on HS 578T breast, 0.523% (active); in the experiment on NCI/ADR-RES ovarian, 21%; with T-47D breast, 23%; with BT-549 breast it was -1.38% (active); with MDA-MB-435 melanoma it was -11% (active). Moreover, the growth was 9.36% (active) in the experiment with SW-620 colon, 16.9% in the experiment with MCF7 breast, 19.2% with HCT-116 colon and 29.3% in the experiment on KM12 colon.
As for `COc1ccc(-c2nc(SCCC(C)C)nc(N/N=C\c3ccc(O)cc3)c2C#N)cc1`, the growth in the experiment on SR leukemia was 25.5%; in the experiment on RPMI-8226 leukemia, 42.7%; in the experiment with OVCAR-8 ovarian, 47.6%; in the experiment with OVCAR-5 ovarian it was 101%; with OVCAR-4 ovarian, 74.9%; with SK-OV-3 ovarian, 109%. Further, the growth with IGROV1 ovarian was 68.5%; in the experiment on HS 578T breast, 67%; in the experiment on NCI/ADR-RES ovarian, 55.1%; with T-47D breast it was 76.7%; in the experiment on BT-549 breast, 67.5%; in the experiment with SW-620 colon it was 54.1%. The growth was 40.3% with MCF7 breast, 39.6% with HCT-116 colon, 86.8% with HCC-2998 colon and 67% with KM12 colon.
Turning to `O=C1CSC(=O)N1Cc1cc2ccccc2nc1Cl`, the growth is 98.2% in the experiment with SR leukemia; 98.8% in the experiment with RPMI-8226 leukemia; 98.7% in the experiment on OVCAR-8 ovarian; 101% in the experiment with OVCAR-5 ovarian; 99.2% in the experiment with OVCAR-4 ovarian; 110% in the experiment with SK-OV-3 ovarian. The growth is 99.9% in the experiment with IGROV1 ovarian; 97.1% with HS 578T breast; 105% in the experiment on NCI/ADR-RES ovarian; 92.5% with T-47D breast; 95.6% with BT-549 breast; 103% in the experiment on SW-620 colon. The growth with MCF7 breast is 92.5%; in the experiment on HCT-116 colon, 106%; with HCC-2998 colon, 105%; in the experiment with KM12 colon it was 101%.
Take `CCc1ccc(NC(=O)N[C@@H](Cc2cccc(F)c2)C(=O)N[C@@H]2C(=O)N3CCC[C@H]3C(=O)N3CCCC[C@H]3C(=O)N[C@@H](C)C(=O)N3C[C@H](C)C[C@H]3C(=O)O[C@H]2C)c(F)c1`: the growth in the experiment on SR leukemia is 21.2%; in the experiment on RPMI-8226 leukemia, 12.3%; in the experiment on OVCAR-8 ovarian, 23.1%; in the experiment with OVCAR-5 ovarian, 23.9%; in the experiment on OVCAR-4 ovarian, 23.9%; with SK-OV-3 ovarian it was 24.9%. Also, the growth in the experiment with IGROV1 ovarian was 35.9%; in the experiment on HS 578T breast, 26.3%; in the experiment on T-47D breast, 29.6%; with BT-549 breast, 17.9%; in the experiment on MDA-MB-435 melanoma, 19.2%; in the experiment with SW-620 colon, 34.4%. The growth in the experiment with MCF7 breast was 15.2%; in the experiment on HCT-116 colon it was 3.62% (active); in the experiment with HCC-2998 colon, 5.04% (active); with KM12 colon, 33.6%.
Regarding `O=C(NCCCCCCNC(=O)c1c2c(nc3ccccc13)-c1cccnc1SC2)c1c2c(nc3ccccc13)-c1cccnc1SC2`, the growth in the experiment with SR leukemia was 89.7%; in the experiment on RPMI-8226 leukemia it was 58.9%; with OVCAR-8 ovarian, 78.2%; in the experiment on OVCAR-5 ovarian it was 57.9%; in the experiment with OVCAR-4 ovarian, 79.6%; in the experiment on SK-OV-3 ovarian, 85.7%. The growth in the experiment with IGROV1 ovarian is 43.7%; in the experiment on HS 578T breast, 83.2%; in the experiment with NCI/ADR-RES ovarian it was 77.2%; in the experiment with T-47D breast it was 79.7%; with MDA-MB-435 melanoma, 56.8%; in the experiment on SW-620 colon, 39.2%. For the same molecule, the growth with MCF7 breast is 76.1%; in the experiment with HCT-116 colon, 66.3%; with HCC-2998 colon, 44.6%; with KM12 colon it was 74.7%.
As to `C/C(=C(/c1ccc(O)cc1)c1ccc(OCCN(C)C)cc1)c1ccc(Cl)cc1`, the growth with SR leukemia is -3.2% (active); in the experiment with RPMI-8226 leukemia, -8.72% (active); in the experiment with OVCAR-8 ovarian, 62.1%; with OVCAR-5 ovarian, 66.6%; in the experiment on OVCAR-4 ovarian, 66.9%; in the experiment with SK-OV-3 ovarian it was 83%. Moreover, the growth was 58.1% with IGROV1 ovarian; 46.8% in the experiment with HS 578T breast; 61.8% with NCI/ADR-RES ovarian; 30.9% in the experiment with T-47D breast; 73.7% in the experiment with BT-549 breast; -32.9% (active) in the experiment on SW-620 colon. Also, the growth in the experiment on MCF7 breast was 15.7%; in the experiment on HCT-116 colon, 25.6%; in the experiment on HCC-2998 colon it was 7.02% (active); in the experiment on KM12 colon, 44.8%.

The values above are taken from PubChem BioAssay (NCI).
